Source: PubChem BioAssay
Calls of active or inactive are those of the source.

Key:
[1] = target: Albumin (Bos taurus) (UniProt P02769); assay: compounds binding labelled BSA control protein – biochemical, small-molecule microarray, Alexa647 label, 635/667 nm fluorescence, artefact control for SMM control protein annotation, profiling panel (AID 1118); details: BSA-A647 binding, fluorescence 635 nm, higher = more signal;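 further: score merges 667 nm emission intensity and signal-to-noise per printed compound spot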
[2] = probe aXIP binding to arrayed compounds – biochemical, NeuroSMM set, 635/667 nm fluorescence, primary screen (AID 1119); details: small-molecule microarray, higher = more signal, called active from +8 up or from −8 down;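 further: probe is the protein aXip251-270 applied at 1 µg/mL to compound-printed slides; binding of probe to printed compounds measured as 667 nm fluorescence plus signal to noise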
[3] = probe aNOTCH3 binding on compound microarray – biochemical, small-molecule microarray, 635/667 nm fluorescence, primary screen (AID 1120); details: higher = more signal;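 further: probe is a biotin-tagged antibody raised against NOTCH3 rather than NOTCH3 protein; score merges spot fluorescence near 667 nm with spot signal to noise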
[4] = probe aNOTCH2 binding on compound microarray – biochemical, small-molecule microarray, 635/667 nm fluorescence, primary screen (AID 1121); details: higher = more signal;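 further: score merges feature fluorescence read at 667 nm with its signal to noise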
[5] = target: Carbonic anhydrase 2 (Homo sapiens) (UniProt P00918); assay: compounds binding carbonic anhydrase 2 – biochemical, small-molecule microarray, Alexa647-labelled CAII, profiling panel (AID 1122); details: CAII-A647 binding fluorescence, higher = more signal
[6] = COS7 lysate on small-molecule microarray, probe aHis, 635 nm (AID 1123); details: COS7 cell lysate, fluorescence, higher = more signal;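 further: z-score combines 667nm fluorescence intensity with signal-to-noise per printed compound spot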
[7] = probe aLAP1 signal on lysate-treated microarray – cell lysate, small-molecule microarray, COS7 lysate, primary screen (AID 1124); details: probe aLAP1, fluorescence, higher = more signal;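 further: lysate comes from COS7 cells expressing LAP1 and is applied at 0.3 µg/mL; score merges spot fluorescence near 667 nm with signal-to-noise over triplicate slides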
[8] = tested on: Sam68 (KHDRBS1); assay: compounds binding KHDRBS1 protein – biochemical, small-molecule microarray, 635 nm fluorescence, primary screen (AID 1125); details: higher = more signal;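 further: score merges 667 nm channel intensity with signal to noise over triplicate slides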
[9] = tested on: Chordin-like protein 2 (CHRDL2); assay: compounds binding chordin-like 2 – biochemical, small-molecule microarray, 635 nm fluorescence, primary screen (AID 1126); details: fluorescence 635 nm, higher = more signal;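 further: printed compound slides probed with Chrdl2 protein at 4 µg/mL for 1 h at 4 C; score merges 667 nm emission intensity with signal to noise over three replicate slides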
[10] = target: Concanavalin-A (Canavalia ensiformis) (UniProt P02866); assay: compounds binding concanavalin A lectin – biochemical, small-molecule microarray, Alexa647 label, 635 nm, artefact control for SMM control protein annotation, primary screen (AID 1127); details: ConA-A647 binding fluorescence, higher = more signal;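 further: z combines 667 nm emission intensity with signal-to-noise across three replicate slides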
[11] = compounds binding Alexa647 anti-His antibody – biochemical, small-molecule microarray, 635 nm fluorescence, artefact control for SMM control protein annotation, primary screen (AID 1128); details: higher = more signal;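 further: score merges feature fluorescence with signal-to-noise for each printed compound spot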
[12] = tested on: Human papillomavirus type 1a E7 protein (residues 1-88); assay: HPV1a E7 small-molecule binders, primary screen, biochemical, small-molecule microarray, residues 1-88, 635 nm (AID 1129); details: small-molecule microarray binding, fluorescence 635 nm; higher = more signal
[13] = target: Focal adhesion kinase 1 (Homo sapiens) (UniProt Q05397); assay: PTK2 protein binding on printed compound slides – biochemical, small-molecule microarray, 635/667 nm fluorescence, BSA, DTT, primary screen (AID 1130); details: 635 nm fluorescence, higher = more signal;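 further: composite of spot emission at 667 nm and signal to noise over triplicate slides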
[14] = tested on: Fibrinogen (Alexa647-labelled); assay: Alexa647-fibrinogen binding to printed small molecules – biochemical, small-molecule microarray, 635/667 nm fluorescence, artefact control for SMM control-protein annotation, profiling panel (AID 1131); details: fibrinogen-A647 binding fluorescence, higher = more signal;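 further: z-score merges 667 nm fluorescence with per-spot signal-to-noise over triplicate slides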
[15] = target: Follistatin (Homo sapiens) (UniProt P19883); assay: FST protein binding to printed compounds – biochemical, small-molecule microarray, 635/667 nm fluorescence, primary screen (AID 1132); details: 635 nm fluorescence, higher = more signal
[16] = target: Fibroblast growth factor 2 (Homo sapiens) (UniProt P09038); assay: basic fibroblast growth factor binding to printed compounds – biochemical, small-molecule microarray, 635/667 nm fluorescence, primary screen (AID 1133); details: FGF2, fluorescence 635/667, higher = more signal
[17] = JC-1 mitochondrial potential readout, lung cancer cells – cell-based, A549, JC-1 fluorescence, basal, 24 h, 100 nL, profiling panel (AID 1138); details: higher = more signal;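 further: A549 lung adenocarcinoma cells under basal conditions with no added stimulus; test concentration not given here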
[18] = tested on: Lefty1; assay: Lefty1 protein binding to printed compounds – biochemical, small-molecule microarray, 635/667 nm fluorescence, primary screen (AID 1139); details: fluorescence 635/667, higher = more signal
[19] = tested on: wheat germ agglutinin (Triticum aestivum), Alexa647-labelled; assay: Alexa647-WGA lectin binding to printed small molecules – biochemical, small-molecule microarray, 635/667 nm fluorescence, artefact control for SMM control-protein annotation, profiling panel (AID 1140); details: WGA-A647 binding, 635 nm fluorescence, higher = more signal;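 further: score merges 667 nm feature emission with signal to noise over triplicate slides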
[20] = target: Luciferin 4-monooxygenase (Photinus pyralis) (UniProt P08659); assay: inhibition of purified Photinus pyralis luciferase – biochemical, luminescence, purified enzyme, 2006 set, primary screen (AID 1141); details: purified firefly luciferase, SteadyGlo luminescence, 30 min; higher = more signal, called active from +8 up or from −8 down;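 further: cell-free assay with purified firefly luciferase at 100 ng per well in PBS; test concentration not given here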
Chain of Luciferin 4-monooxygenase (Photinus pyralis) (P08659 whole entry, looked up): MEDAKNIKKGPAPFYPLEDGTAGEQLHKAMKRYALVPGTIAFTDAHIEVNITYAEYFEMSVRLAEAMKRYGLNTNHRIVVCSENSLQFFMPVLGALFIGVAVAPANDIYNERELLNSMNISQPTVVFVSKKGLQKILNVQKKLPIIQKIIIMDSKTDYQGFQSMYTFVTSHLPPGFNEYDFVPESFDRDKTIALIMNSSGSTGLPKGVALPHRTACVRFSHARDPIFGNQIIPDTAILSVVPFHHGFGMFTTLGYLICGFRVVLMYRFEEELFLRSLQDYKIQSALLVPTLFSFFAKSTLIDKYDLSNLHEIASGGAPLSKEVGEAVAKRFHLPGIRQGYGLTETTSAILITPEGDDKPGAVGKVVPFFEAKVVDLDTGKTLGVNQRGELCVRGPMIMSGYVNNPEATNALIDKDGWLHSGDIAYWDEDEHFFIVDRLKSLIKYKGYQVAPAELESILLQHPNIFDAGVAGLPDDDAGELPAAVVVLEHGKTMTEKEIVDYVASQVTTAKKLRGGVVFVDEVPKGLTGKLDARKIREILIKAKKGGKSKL

Chain of Concanavalin-A (Canavalia ensiformis) (P02866 whole entry, looked up): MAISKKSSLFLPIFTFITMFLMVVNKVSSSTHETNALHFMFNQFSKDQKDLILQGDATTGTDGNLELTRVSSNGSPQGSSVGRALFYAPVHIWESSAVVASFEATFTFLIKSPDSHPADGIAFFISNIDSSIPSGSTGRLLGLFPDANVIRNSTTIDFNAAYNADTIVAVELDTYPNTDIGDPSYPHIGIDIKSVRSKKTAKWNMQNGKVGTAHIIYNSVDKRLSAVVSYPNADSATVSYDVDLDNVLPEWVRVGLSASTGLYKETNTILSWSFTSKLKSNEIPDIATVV
Chain of Albumin (Bos taurus) (P02769 whole entry, looked up): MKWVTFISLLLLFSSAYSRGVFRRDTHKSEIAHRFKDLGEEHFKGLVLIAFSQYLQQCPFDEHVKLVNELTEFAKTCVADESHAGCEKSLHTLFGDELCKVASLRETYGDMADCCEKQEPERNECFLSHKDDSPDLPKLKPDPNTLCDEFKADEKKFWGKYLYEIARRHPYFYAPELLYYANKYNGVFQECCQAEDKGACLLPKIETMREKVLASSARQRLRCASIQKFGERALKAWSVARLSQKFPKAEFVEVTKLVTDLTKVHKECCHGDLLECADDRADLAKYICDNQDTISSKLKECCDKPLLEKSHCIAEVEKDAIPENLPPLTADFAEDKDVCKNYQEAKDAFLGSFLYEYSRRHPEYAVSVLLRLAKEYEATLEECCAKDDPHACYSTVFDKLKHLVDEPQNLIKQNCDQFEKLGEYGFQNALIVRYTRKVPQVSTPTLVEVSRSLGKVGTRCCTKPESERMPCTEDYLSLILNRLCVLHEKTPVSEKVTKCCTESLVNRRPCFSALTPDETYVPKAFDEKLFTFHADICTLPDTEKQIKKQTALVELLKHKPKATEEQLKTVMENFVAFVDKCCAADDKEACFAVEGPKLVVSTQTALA
Chain of Fibroblast growth factor 2 (Homo sapiens) (P09038 whole entry, looked up): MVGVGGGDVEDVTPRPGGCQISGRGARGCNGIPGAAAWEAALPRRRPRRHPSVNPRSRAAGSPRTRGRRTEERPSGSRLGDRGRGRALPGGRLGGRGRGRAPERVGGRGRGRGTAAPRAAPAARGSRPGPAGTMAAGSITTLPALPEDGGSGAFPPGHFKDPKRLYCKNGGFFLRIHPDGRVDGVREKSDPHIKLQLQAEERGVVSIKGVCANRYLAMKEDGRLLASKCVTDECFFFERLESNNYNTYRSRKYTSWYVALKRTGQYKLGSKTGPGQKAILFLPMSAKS
Chain of Focal adhesion kinase 1 (Homo sapiens) (Q05397 whole entry, looked up): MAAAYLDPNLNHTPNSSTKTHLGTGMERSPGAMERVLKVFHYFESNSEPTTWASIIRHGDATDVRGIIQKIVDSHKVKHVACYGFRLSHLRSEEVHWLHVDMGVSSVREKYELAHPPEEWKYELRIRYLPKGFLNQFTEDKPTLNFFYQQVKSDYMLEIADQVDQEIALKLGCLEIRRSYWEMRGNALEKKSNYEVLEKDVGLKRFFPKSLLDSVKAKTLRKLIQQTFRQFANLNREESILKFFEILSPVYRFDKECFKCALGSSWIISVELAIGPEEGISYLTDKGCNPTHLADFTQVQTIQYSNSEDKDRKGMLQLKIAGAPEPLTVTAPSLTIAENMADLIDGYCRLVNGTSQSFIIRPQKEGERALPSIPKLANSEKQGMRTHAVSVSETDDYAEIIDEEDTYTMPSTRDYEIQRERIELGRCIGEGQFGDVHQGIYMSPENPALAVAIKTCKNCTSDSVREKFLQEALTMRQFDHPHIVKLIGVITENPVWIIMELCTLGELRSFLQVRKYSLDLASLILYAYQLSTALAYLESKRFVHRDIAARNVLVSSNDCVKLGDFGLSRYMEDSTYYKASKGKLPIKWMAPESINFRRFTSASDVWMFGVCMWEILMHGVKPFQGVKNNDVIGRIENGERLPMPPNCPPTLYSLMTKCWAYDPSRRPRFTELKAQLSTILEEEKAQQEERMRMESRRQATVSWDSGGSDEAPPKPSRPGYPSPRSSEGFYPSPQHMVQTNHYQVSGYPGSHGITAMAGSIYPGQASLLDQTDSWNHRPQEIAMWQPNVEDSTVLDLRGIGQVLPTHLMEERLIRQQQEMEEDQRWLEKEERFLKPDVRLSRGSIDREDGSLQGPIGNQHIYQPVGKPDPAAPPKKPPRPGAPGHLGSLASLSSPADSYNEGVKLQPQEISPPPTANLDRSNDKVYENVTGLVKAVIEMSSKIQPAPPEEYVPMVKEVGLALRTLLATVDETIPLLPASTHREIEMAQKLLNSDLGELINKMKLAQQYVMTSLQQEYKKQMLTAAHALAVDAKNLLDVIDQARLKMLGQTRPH
Chain of Follistatin (Homo sapiens) (P19883 whole entry, looked up): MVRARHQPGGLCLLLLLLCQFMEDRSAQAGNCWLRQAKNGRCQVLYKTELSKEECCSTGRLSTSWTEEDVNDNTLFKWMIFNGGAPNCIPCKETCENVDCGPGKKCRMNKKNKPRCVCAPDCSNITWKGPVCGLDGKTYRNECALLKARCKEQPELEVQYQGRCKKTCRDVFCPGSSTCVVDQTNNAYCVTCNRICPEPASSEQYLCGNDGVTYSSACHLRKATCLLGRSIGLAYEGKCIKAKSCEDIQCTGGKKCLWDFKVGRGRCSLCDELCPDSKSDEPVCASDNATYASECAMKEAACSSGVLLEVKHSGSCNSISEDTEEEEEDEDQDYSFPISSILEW

With `COc1ccc([Si](C)(C)[C@@H]2[C@@H](CC(=O)N3CCC[C@H]3CO)O[C@]3(C(=O)N(c4ccccc4)c4ccccc43)[C@H]2C)cc1` the composite z-score [1] was 0.569, the composite Z-score [2] was 0.723 (inactive) and the composite z-score [3] was -0.0377. For the same compound, the composite z-score [4] was -0.147, the composite z-score [5] was 0.575 and the composite z-score [6] was 1.12. The composite z-score [7] was 0.237, the composite z-score [8] was 1.3 and the composite z-score [9] was 0.553. The composite z-score [10] was 0.894, the composite z-score [11] was 0.806 and the composite z-score [12] was 1.22. It also gave a composite z-score [13] of 0.472, a composite z-score [14] of 0.94 and a composite z-score [15] of 1.1. The composite z-score [16] was 0.642, the z-score [17] was -0.228 and the composite z-score [18] was 1.01. For the same compound, the composite z-score [19] was 0.2 and the z-score [20] was 0.659 (inactive).

In the case of `O=C1c2ccccc2[C@](Cc2ccccc2I)(C(=O)NCCN2CCOCC2)[C@H](c2ccc(CO)cc2)N1Cc1ccccc1Cl`, the composite z-score [1] was 0.517, the composite Z-score [2] was 0.322 (inactive) and the composite z-score [3] was 0.223. It also gave a composite z-score [4] of 0.385, a composite z-score [5] of 0.652 and a composite z-score [6] of 1.82. For the same compound, the composite z-score [7] was 0.754, the composite z-score [8] was 1.31 and the composite z-score [9] was 0.202. The composite z-score [10] was 1.17, the composite z-score [11] was 2.09 and the composite z-score [12] was 1.16. It also gave a composite z-score [13] of 0.0936, a composite z-score [14] of 0.929 and a composite z-score [15] of 1. It also gave a composite z-score [16] of 1.23, a z-score [17] of 1.87 and a composite z-score [18] of 0.526. For the same compound, the composite z-score [19] was 1.08 and the z-score [20] was -0.593 (inactive).
